Source: PubChem BioAssay (NCATS)
Results filed as inconclusive are left out. Active and inactive are the calls of the source. The call rests on the fitted dose curve; in most records, active means well fitted curve in the direction sought with a large enough effect; inconclusive means small, poorly fitted or top-dose-only effect, or another doubt; inactive means no such curve, though single readings can be large; an effect the other way counts as inactive or inconclusive.

Experiments:
[1] = Vero-766 cells viability qHTS against the NCATS CANVASS Library: Counterscreen for Zika virus inhibition assay (AID 1347394); further: series mostly up to about 46 µM; nearly all actives have a fitted effect of over 60% in size
How it was run: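 This cytotoxicity counterscreen uses African green monkey Vero 766 cells in the absence of Zika virus. Compounds are incubated with cells for 72 h, and ATP-based luminescence reports viability.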

[2] = qHTS for inhibitors of Wild type Zika virus screened against the NCATS CANVASS Library (AID 1347396);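 further: ATP luminescence of surviving cells so rescue from viral cell killing; series mostly up to about 46 µM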
How it was run: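 Vero 766 (African green monkey) cells, 1000 per well, attached overnight, then compounds were added in an 11-point series before wild-type Zika virus infection. After 72 h at 37C, cell viability was read as CellTiter Glo luminescence.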

[3] = Viability qHTS for inhibitors of the SERCaMP assay screened against the NCATS CANVASS Library (AID 1347400); further: series mostly up to about 92 µM; nearly all actives have a fitted effect of over 70% in size
How it was run: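 Seed SH-SY5Y-GLuc SERCaMP MJH297 cells at 1000 per well, incubate 4 h, add compounds across an 11-point range, incubate 48 h at 37C, then add CellTiter-Glo and read luminescence.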

[4] = Redox Reaction Profiling qHTS: Assay Interference Panel against the NCATS CANVASS Library (AID 1347401)
How it was run: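 Fluorescence read-out (525 nm excitation, 598 nm emission) at time zero and after 15 min in the dark tracked resorufin formation. Mix: 5 uM resazurin, 200 uM DTT, HEPES pH 7.3 buffer with NaCl.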

[5] = qHTS to identify inhibitors of the type 1 interferon - major histocompatibility complex class I in skeletal muscle: primary screen against the NCATS Mechanism Interrogation Plate v5.0 (MIPE) Libary (AID 1347411); further: nearly all actives have a fitted effect of over 65% in size
How it was run: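 Seed engineered human myoblasts (HLA-B HiBit) in medium without dexamethasone containing 4 ng/ml IFN-beta; after 1 hr add compound titrations (top 46 uM final). Incubate 24 hrs at 37 C, lyse 10 min with HiBiT reagent, read luminescence.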

[6] = qHTS to identify inhibitors of the type 1 interferon - major histocompatibility complex class I in skeletal muscle: primary screen against the NCATS LOPAC collection (AID 1347405);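 further: human myoblasts with HiBiT tag on endogenous HLA-B stimulated by IFN-beta; lytic HiBiT luminescence reporting HLA-B protein level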
How it was run: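 First, engineered myoblasts carrying HLA-B-HiBiT were seeded in medium lacking dexamethasone with 4 ng/ml IFN-beta. After 1 hr, compounds were pinned in (top 46 uM final, 7 points). After 24 hrs at 37 C, luminescence was measured following 10 min lysis.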

[7] = qHTS for inhibitors of adenylyl cyclases using a fission yeast platform: a pilot screen against the NCATS LOPAC library (AID 1347410)
How it was run: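 Growth medium went into the plates first, then compounds were pinned (final up to 57 µM), then CHP2027 yeast were added. Plates were incubated overnight (18 h) at 30C in the dark, and GFP was measured by laser scanning cytometry.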

[8] = Validation qHTS assay for inhibitors of Activation Induced Cytidine Deaminase (AID): UDG Counterscreen signal (AID 1347427)
How it was run: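 Fluorescence at 560 nm excitation, 665 nm emission reports UDG signal after 250 mM NaOH (2x) addition and 30 min. Enzymes (AID 1 uM, UDG 2 U/mL, at 4/3x) preincubated 10 min with compound, then 4 h with 4x 250 nM DJC20/DJC23 substrate at room temperature.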

[9] = target: Single-stranded DNA cytosine deaminase (Homo sapiens) (UniProt Q9GZX7); experiment: Validation qHTS assay for inhibitors of Activation Induced Cytidine Deaminase (AID): AID signal (AID 1347429)
Sequence of Single-stranded DNA cytosine deaminase (Homo sapiens) (Q9GZX7 whole entry, looked up): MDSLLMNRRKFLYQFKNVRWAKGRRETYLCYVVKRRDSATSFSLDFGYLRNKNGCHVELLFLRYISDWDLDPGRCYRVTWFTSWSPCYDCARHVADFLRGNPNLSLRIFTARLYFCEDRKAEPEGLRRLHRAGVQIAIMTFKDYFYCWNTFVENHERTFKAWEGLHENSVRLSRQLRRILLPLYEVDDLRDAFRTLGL
How it was run: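 Steps: dispense AID with UDG; pin-transfer compound up to 114 uM final; add DJC20/DJC23 substrate and hold 4 hr at room temperature; add NaOH, hold 30 min; read FRET signal (540/590 nm).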

[10] = Primary qHTS for inhibitors of La Crosse Virus (LACV) - induced cell death in SH-SY5Y cells (AID 1508616);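 further: top concentration of the series differs between compounds; higher means more rescue of cells from virus-induced death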
How it was run: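 SH-SY5Y, 6000 cells/well; cpd via pin tool in DMSO; LACV 0.01 MOI; 6 d 37C 5% CO2; ATPLite, 5 min RT; luminescence normalized to ±virus DMSO controls.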

Measured: Potency

CC(=O)NCCc1c[nH]c2ccc(O)cc12
inactive: [1] | [2] | [3]

O=C(O)Cc1c[nH]c2ccc(O)cc12
inactive: [1] | [2] | [3] | [4]

CCCc1c(OCCCOc2ccc(OCC(=O)O)cc2)ccc(C(C)=O)c1O
inactive: [5]

CC1=C(/C=C/C(C)=C/C=C/C(C)=C\C(=O)O)C(C)(C)CCC1
inactive: [5]

N=S(=O)(O)Cc1noc2ccccc12
inactive: [6] | [7] | [8] | [9] | [10]

C[C@H](NC(=O)/C(C#N)=C/c1ccc(O)c(O)c1)c1ccccc1
inactive: [6] | [7] | [8] | [9] | [10]

CNCCc1cnc(CCC(c2ccccc2)c2ccccc2)[nH]1
inactive: [6] | [7] | [8] | [9] | [10]

NC/C=C\C(=O)O
inactive: [6] | [7] | [8] | [9] | [10]

C=C1C[C@@]23CC[C@H]4[C@@](C)(CCC[C@@]4(C)C(=O)O)[C@@H]2CC[C@]1(O)C3
inactive: [6] | [7] | [8] | [9] | [10]

C=CC[C@H](N)C(=O)O
inactive: [6] | [7] | [8] | [9] | [10]

COc1cc(CC(=O)O)ccc1O
inactive: [6] | [7] | [8] | [9] | [10]

O=C(O)/C=C/c1ccc(O)c(O)c1
inactive: [6] | [7] | [8] | [9] | [10]

COc1ccccc1N1CCN(CCCCN2C(=O)c3ccccc3C2=O)CC1
inactive: [6] | [7] | [8] | [9] | [10]

c1ccc2c(c1)CC(N1CCN(c3cccc4c3OCCO4)CC1)C2
inactive: [6] | [7] | [8] | [9] | [10]

Oc1cc2c(cc1O)C(c1ccccc1)CNCC2 (centres undefined)
inactive: [6] | [7] | [8] | [9] | [10]

O=C(O)c1cc2cc(F)ccc2[nH]1
inactive: [6] | [7] | [8] | [9] | [10]

CN(CC[C@@H](Oc1ccc(C(F)(F)F)cc1)c1ccccc1)CC(=O)O
inactive: [6] | [7] | [8] | [9] | [10]

NCCS(=O)O
inactive: [6] | [7] | [8] | [9] | [10]

CC(=O)O[C@H]1Cc2ccccc2N(C(N)=O)c2ccccc21
inactive: [6] | [7] | [8] | [9] | [10]

NC(N)=[N+]1CCc2ccccc2C1
inactive: [6] | [7] | [8] | [9] | [10]

N=C(N)SCCN
inactive: [6] | [7] | [8] | [9] | [10]

OC1(c2ccc(Cl)cc2)CCN(Cc2c[nH]c3ccccc23)CC1
inactive: [6] | [7] | [8] | [9] | [10]

CC1C(=O)N(C)C(=O)c2nc[nH]c21 (centres undefined)
inactive: [6] | [7] | [8] | [9] | [10]

Oc1ccc(/C=C/c2ccc(/C=C/c3ccc(O)cc3)c(Br)c2)cc1
inactive: [6] | [7] | [8] | [9] | [10]

CCCN(CCc1ccccc1)C1CCc2c(O)cccc2C1 (centres undefined)
inactive: [6] | [7] | [8] | [9] | [10]

Nc1ncnc2c1ncn2C1CCCO1 (centres undefined)
inactive: [6] | [7] | [8] | [9] | [10]

Cc1nc2n(c(=O)c1CCN1CCC(c3noc4cc(F)ccc34)CC1)CCCC2O (centres undefined)
inactive: [6] | [7] | [8] | [9] | [10]

Nc1ccc(CCNc2ncnc3c2ncn3C2OC(CO)C(O)C2O)cc1 (centres undefined)
inactive: [6] | [7] | [8] | [9] | [10]

CC(=O)N[C@@H](Cc1c[nH]c2ccccc12)C(=O)OCc1cc(C(F)(F)F)cc(C(F)(F)F)c1
inactive: [6] | [7] | [8] | [9] | [10]

COc1cc(N)c(Cl)cc1C(=O)OCCN1CCCCC1
inactive: [6] | [7] | [8] | [9] | [10]

O=C(O)CCC(=O)N1CCCC1C(=O)O (centres undefined)
inactive: [6] | [7] | [8] | [9] | [10]

N[C@H](C(=O)O)[C@H](O)C(=O)O
inactive: [6] | [7] | [8] | [9] | [10]

Cc1cccc(C)c1OCC(N)C(C)C (centres undefined)
inactive: [6] | [7] | [8] | [9] | [10]

C=CCN1CCc2cc(O)c(O)cc2C(c2ccccc2)C1 (centres undefined)
inactive: [6] | [7] | [8] | [9] | [10]

COC(=O)[C@H](NC(=O)c1cc(-c2ccccc2)nc2ccccc12)c1ccccc1
inactive: [6] | [7] | [8] | [9] | [10]

COc1cc2c(CCNC(C)=O)c[nH]c2cc1O
inactive: [6] | [7] | [8] | [9] | [10]

NC(=O)c1ccccc1
inactive: [6] | [7] | [8] | [9] | [10]

CC(=O)/C(C)=N/O
inactive: [6] | [7] | [8] | [9] | [10]

CC(N)(C(=O)O)c1ccc(C(=O)O)cc1 (centres undefined)
inactive: [6] | [7] | [8] | [9] | [10]

O=C(O)C1=CCNCC1
inactive: [6] | [7] | [8] | [9] | [10]
